# Inconclusive results are not listed. A structure can be active in one record and inactive in another. Active and inactive are the calls of the source. Unless noted, the call rests on the fitted dose curve; in most records, active means well fitted curve in the direction sought with a large enough effect; inconclusive means small, poorly fitted or top-dose-only effect, or another doubt; inactive means no such curve, though single readings can be large; an effect the other way counts as inactive or inconclusive.
# Assays:
# [1] = P-glycoprotein substrates identified in KB-3-1 adenocarcinoma cell line, qHTS therapeutic library screen (AID 1346986); further: nearly all actives have a fitted effect of over 60% in size;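 further: potency means the concentration at half of the fitted maximal effect; potency is for cytotoxicity meaning loss of cell viability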
# Outline: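 In 1536-well format, 500 cells/well received pinned compound titrations and were incubated 72 h, 5% CO2. Viability was read by CellTiter-Glo; cytotoxic if AC50 < 10 uM and efficacy >50%.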
# [2] = target: Calcium and integrin-binding protein 1 (Homo sapiens) (UniProt Q99828); assay: Primary qHTS for Identification of Calcium Integrin Binding Protein 1 (CIB1) Competitor (AID 1508620);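 further: GST tagged CIB1 binding a fluorescein labelled alphaIIb integrin peptide tracer; top concentration of the series differs between compounds; on the % scale 0 is the no-effect control and ±100 the full control effect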
# Sequence of Calcium and integrin-binding protein 1 (Homo sapiens) (Q99828 whole entry, looked up): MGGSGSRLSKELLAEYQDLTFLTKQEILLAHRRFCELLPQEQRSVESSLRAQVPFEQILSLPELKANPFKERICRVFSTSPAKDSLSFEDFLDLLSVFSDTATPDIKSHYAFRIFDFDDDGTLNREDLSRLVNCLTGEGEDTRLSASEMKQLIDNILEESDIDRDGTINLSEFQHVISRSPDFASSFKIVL
# Outline: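 Fluorescence polarization competition: GST-tagged CIB1 (1 uM final) preincubated with compound 15 min at room temperature, then FITC-labelled alphaIIb peptide (100 nM final) added. After 15 min at room temperature, polarization read at Ex 480/Em 540.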
# [3] = Primary qHTS for inhibitors of nuclear receptor binding SET domain protein 2 (NSD2) in an isogenic RCH-ACV NSD2 p.E1099K mutant (9B) (AID 1645876); further: nearly all actives have a fitted effect of over 70% in size; further: potency means the concentration at half of the fitted maximal effect
# [4] = Primary qHTS for inhibitors of nuclear receptor binding SET domain protein 2 (NSD2) in an RCH-ACV wild type WT cells (2C) (AID 1645877); further: nearly all actives have a fitted effect of over 70% in size; further: potency means the concentration at half of the fitted maximal effect
# [5] = target: Glutathione peroxidase 1 (Homo sapiens) (UniProt P07203); assay: Primary qHTS Assay for Inhibitors of Recombinant Selenoprotein Glutathione Peroxidase 1 (GPX1) (AID 1845191); further: nearly all actives have a fitted effect of over 65% in size
# Sequence of Glutathione peroxidase 1 (Homo sapiens) (P07203 whole entry, looked up): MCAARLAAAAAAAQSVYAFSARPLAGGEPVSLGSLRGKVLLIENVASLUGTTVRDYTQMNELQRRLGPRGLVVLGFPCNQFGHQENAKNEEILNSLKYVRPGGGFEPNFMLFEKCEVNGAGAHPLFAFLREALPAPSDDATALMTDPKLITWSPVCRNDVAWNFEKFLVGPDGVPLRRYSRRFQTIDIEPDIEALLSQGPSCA
# Outline: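 GR-coupled readout: NADPH consumption tracked by fluorescence, ex 340/em 450 nm, at t=0 and after 15 min at RT. Final mix 10 nM GPX1, 1 mM GSH, 0.5 mM CHP, 0.5 mM NADPH, 100 nM GR, 0.01% BSA, following 30 min enzyme–compound preincubation.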
# [6] = target: N-terminal Xaa-Pro-Lys N-methyltransferase 1 (Homo sapiens) (UniProt Q9BV86); assay: Confirmatory qHTS for Inhibitors of N-terminal methyltransferase 1 (NTMT1): MTaseGlo Assay (AID 1645874); further: potency means the concentration at half of the fitted maximal effect; nearly all actives have a fitted effect of over 65% in size
# Sequence of N-terminal Xaa-Pro-Lys N-methyltransferase 1 (Homo sapiens) (Q9BV86 whole entry, looked up): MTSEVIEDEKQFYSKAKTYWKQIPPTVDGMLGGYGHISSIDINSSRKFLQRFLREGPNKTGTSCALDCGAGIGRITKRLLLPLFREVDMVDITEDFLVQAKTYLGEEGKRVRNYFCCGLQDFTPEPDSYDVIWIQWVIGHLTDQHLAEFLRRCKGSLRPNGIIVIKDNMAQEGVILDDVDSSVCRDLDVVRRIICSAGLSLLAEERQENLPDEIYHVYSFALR
# Outline: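 Room-temperature NTMT1 reaction, 30 min, with 100 uM SAM and 1 uM SPKRIA substrate; enzyme 125 nM. Read-out: MTase-Glo luminescence, normalized to no-enzyme and DMSO controls.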
# [7] = target: Catechol O-methyltransferase (Homo sapiens) (UniProt P21964); assay: Confirmatory Screen for Target Class Profiling of Small Molecule Inhibitors of Methyltransferases (AID 1745852; calls by dose curve; further: potency means the concentration at half of the fitted maximal effect); settings: MTase-Glo luminescence, SAH detection, recombinant enzyme; measured here: COMT max response; stronger effect = lower value
# Sequence of Catechol O-methyltransferase (Homo sapiens) (P21964 whole entry, looked up): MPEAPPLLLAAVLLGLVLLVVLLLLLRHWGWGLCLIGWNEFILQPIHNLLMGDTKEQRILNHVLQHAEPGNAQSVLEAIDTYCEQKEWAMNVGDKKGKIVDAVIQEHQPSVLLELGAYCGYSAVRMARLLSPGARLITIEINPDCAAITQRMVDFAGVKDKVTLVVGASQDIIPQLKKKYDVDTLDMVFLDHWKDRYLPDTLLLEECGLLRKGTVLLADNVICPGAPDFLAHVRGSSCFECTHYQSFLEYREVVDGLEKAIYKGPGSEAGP
# [8] = target: Guanidinoacetate N-methyltransferase (Homo sapiens) (UniProt Q14353); assay: as above; settings: activity change, negative = inhibition: at 57.3 µM (top of the series) unless noted
# [9] = target: Nicotinamide N-methyltransferase (Homo sapiens) (UniProt P40261); assay: as above; settings: MTase-Glo luminescence, SAH detection, recombinant enzyme; measured here: NNMT max response; stronger effect = lower value
# Sequence of Nicotinamide N-methyltransferase (Homo sapiens) (P40261 whole entry, looked up): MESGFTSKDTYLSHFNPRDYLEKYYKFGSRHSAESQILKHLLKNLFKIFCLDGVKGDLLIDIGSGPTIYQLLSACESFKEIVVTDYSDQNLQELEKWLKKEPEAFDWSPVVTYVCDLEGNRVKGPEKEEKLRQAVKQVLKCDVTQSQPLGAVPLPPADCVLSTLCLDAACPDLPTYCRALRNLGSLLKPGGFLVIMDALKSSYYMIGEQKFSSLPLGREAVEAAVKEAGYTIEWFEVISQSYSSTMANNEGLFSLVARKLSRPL
# [10] = target: Phenylethanolamine N-methyltransferase (Homo sapiens) (UniProt P11086); assay: as above; settings: MTase-Glo luminescence, SAH detection, recombinant enzyme; measured here: PNMT max response; stronger effect = lower value
# Sequence of Phenylethanolamine N-methyltransferase (Homo sapiens) (P11086 whole entry, looked up): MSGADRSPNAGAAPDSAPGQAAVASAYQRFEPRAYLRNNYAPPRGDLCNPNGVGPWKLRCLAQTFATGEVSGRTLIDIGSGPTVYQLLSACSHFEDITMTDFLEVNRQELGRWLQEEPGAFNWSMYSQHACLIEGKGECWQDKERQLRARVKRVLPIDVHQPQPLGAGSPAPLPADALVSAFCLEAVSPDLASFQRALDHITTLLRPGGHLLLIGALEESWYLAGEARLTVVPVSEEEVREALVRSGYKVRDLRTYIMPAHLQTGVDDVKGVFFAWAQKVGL
# [11] = P-glycoprotein substrates identified in KB-8-5-11 adenocarcinoma cell line, qHTS therapeutic library screen (AID 1346987); further: nearly all actives have a fitted effect of over 65% in size; further: potency means the concentration at half of the fitted maximal effect
# Outline: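 Compounds are pinned in dose-response onto KB-8-5-11 cells (500 cells/well, colchicine-free medium) and left 72 h at 37 degree C. CellTiter-Glo luminescence then yields AC50 values.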
# [12] = qHTS to identify inhibitors of the type 1 interferon - major histocompatibility complex class I in skeletal muscle: primary screen against the NCATS Mechanism Interrogation Plate v5.0 (MIPE) Libary (AID 1347411); further: potency means the concentration at half of the fitted maximal effect; nearly all actives have a fitted effect of over 65% in size
# Outline: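 Luminescence from CRISPR HiBit-tagged endogenous HLA-B in human myoblasts reported MHC class I level after 24 h of IFN-beta (4 ng/ml) plus compound. Compounds ran as 11-point 1:3 series, top 46 uM final.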
# [13] = target: Phospholipid hydroperoxide glutathione peroxidase GPX4 (Homo sapiens) (UniProt P36969); assay: Primary qHTS Assay for Inhibitors of Recombinant Selenoprotein Glutathione Peroxidase 4 (GPX4) (AID 1845192); settings: outcome: dose series up to 50 µM unless noted; further: nearly all actives have a fitted effect of over 65% in size; on activity change, negative = inhibition: on the % scale 0 is the no-effect control and ±100 the full control effect
# Sequence of Phospholipid hydroperoxide glutathione peroxidase GPX4 (Homo sapiens) (P36969 whole entry, looked up): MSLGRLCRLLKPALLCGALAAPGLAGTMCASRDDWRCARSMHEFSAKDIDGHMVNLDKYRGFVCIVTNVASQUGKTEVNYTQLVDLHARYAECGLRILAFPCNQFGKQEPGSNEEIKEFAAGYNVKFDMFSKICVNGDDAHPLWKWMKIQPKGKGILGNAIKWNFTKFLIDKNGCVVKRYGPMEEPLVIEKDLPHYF
# Outline: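 Steps: GPX4 plus compound, 30 min RT; add GR/GSH/NADPH master mix; start with cumene hydroperoxide; read 340/450 nm fluorescence at 0 and 15 min. Finals were 200 nM GPX4, 1 mM GSH, 0.5 mM CHP, 0.5 mM NADPH, 100 nM GR.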
# [14] = qHTS drug screen for cell cycle checkpoint inhibitors in PARPi-resistant BRCA-mutant ovarian cancer cell lines. (AID 1963452; calls by dose curve; further: potency means the concentration at half of the fitted maximal effect); settings: PEO1/OlaR viability, CellTiter-Glo luminescence, 96 h; for Z-AUC: stronger effect = lower value
# Outline: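 PEO1, PEO4 and PEO1/OlaR ovarian cancer cells, 600 per well, exposed 96 h at 37C to a dilution series. Viability read by CellTiter-Glo luminescence, normalized to DMSO and empty wells; activity summarized as Z-AUC.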
# [15] = qHTS assay to identify inhibitors of the type 1 interferon - major histocompatibility complex class I in skeletal muscle: Counter screen cell viability and HiBit confirmation (AID 1347412); settings: iHSKM muscle cells + IFN-b, HiBiT or CellTiter-Glo, 24 h; for activity change, negative = inhibition: at 45.9 µM (top of the series); further: potency means the concentration at half of the fitted maximal effect; on activity change, negative = inhibition: on the % scale 0 is the no-effect control and ±100 the full control effect; on all read-outs here: nearly all actives have a fitted effect of over 60% in size
# Outline: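 Human myoblast knock-in line, 4.0 ng/ml IFN-beta stimulation, 24 h compound treatment. Endpoints: HiBiT lytic luminescence (HLA-B level) and CellTiter Glo (ATP). Dosing 12 concentrations, 3-fold steps, 46 uM highest final.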
# [16] = target: Tyrosine-protein kinase Yes (Homo sapiens) (UniProt P07947); assay: qHTS for small molecule inhibitors of Yes1 kinase: Primary Screen (AID 686947); further: potency means the concentration at half of the fitted maximal effect; nearly all actives have a fitted effect of over 60% in size
# Sequence of Tyrosine-protein kinase Yes (Homo sapiens) (P07947 whole entry, looked up): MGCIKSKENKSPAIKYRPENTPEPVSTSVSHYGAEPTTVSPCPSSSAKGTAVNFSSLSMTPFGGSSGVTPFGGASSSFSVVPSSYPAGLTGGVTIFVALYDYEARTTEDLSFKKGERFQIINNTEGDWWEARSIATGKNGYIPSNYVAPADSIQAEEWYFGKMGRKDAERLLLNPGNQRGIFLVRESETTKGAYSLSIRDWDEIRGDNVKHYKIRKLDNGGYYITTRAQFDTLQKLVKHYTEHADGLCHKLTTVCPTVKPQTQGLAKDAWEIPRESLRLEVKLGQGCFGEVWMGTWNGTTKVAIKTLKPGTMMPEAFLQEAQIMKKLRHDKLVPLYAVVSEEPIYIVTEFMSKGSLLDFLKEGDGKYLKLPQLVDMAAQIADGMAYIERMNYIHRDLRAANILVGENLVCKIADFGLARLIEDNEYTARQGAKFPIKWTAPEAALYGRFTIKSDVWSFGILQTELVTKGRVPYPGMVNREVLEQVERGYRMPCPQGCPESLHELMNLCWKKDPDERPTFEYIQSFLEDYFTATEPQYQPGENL
# Outline: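 ADP-Glo luminescence reports ADP formed by 4 nM Yes1 phosphorylating poly(E4Y) (0.3 mg/mL) with 0.1 mM ATP for 60 min at room temperature, following 20 min compound preincubation; normalised between DMSO wells with and without enzyme.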
# [17] = qHTS for small molecule inhibitors of Yes1 kinase: Counter Assay (AID 686950);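 further: no kinase present so only ADP-Glo detection of a fixed ADP amount is tested; luminescence from ADP-Glo reporting ADP in a fixed ATP and ADP mixture; 0% = DMSO wells with ATP plus ADP and -100% = ATP-only wells without ADP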
# Outline: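 No kinase present; 0.08 mM ATP + 0.02 mM ADP in 50 mM Tris pH 7.5, 10 mM MgCl2, 150 mM NaCl, 1 mM DTT; 20 min compound preincubation, 60 min RT, ADP-Glo luminescence, normalized to ATP/ADP (max) and ATP-only (min).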
# [18] = measured here: PEO1 parental Z-AUC
smiles,measurement,setting,value
Cc1ccc(NS(=O)(=O)c2cc3c(cc2F)NC(=O)CC3)cc1Cl,Potency,[1],inactive
same,outcome,[2],inactive
same,Potency,[3],inactive
same,Potency,[4],inactive
same,Potency,[5],inactive
CN(Cc1nccs1)c1ncnc2ccc(-c3ccc4c(c3)OCO4)cc12,Potency,[1],inactive
same,outcome,[2],inactive
same,Potency,[6],11.5 µM (active)
same,activity,[7],-82.4%
same,Potency,[8],24.1 µM (active)
same,activity,[9],-71.7%
same,activity,[10],-84.4%
same,Potency,[5],inactive
COc1cc(OC)c(/C=C2\C(=O)Nc3ccccc32)c(OC)c1,Potency,[1],0.92 µM (active)
same,Potency,[11],0.92 µM (active)
same,Potency,[3],1.03 µM (active)
same,Potency,[4],920 nM (active)
same,Potency,[5],inactive
CN1C/C=C/CCOc2cccc(c2)-c2ccnc(n2)Nc2cccc(c2)C1,Potency,[1],0.092 µM (active)
same,Potency,[12],0.165 µM (active)
same,Potency,[3],0.092 µM (active)
same,Potency,[4],73.1 nM (active)
same,Potency,[5],inactive
same,Potency,[13],inactive
same,Potency,[14],0.549 µM (active)
same,Z-AUC,[14]; [18],-1.71
same,Z-AUC,[14]; measured here: PEO4 Z-AUC,-1.51
same,Potency,[15]; HiBiT,0.111 µM (active)
same,"activity change, negative = inhibition",[15]; Viability,-20% (inactive)
NC1CCCN(c2c(/C=C3\SC(=O)NC3=O)cccc2-c2ccccc2)C1 (centres undefined),Potency,[1],inactive
same,Potency,[11],inactive
same,Potency,[5],inactive
same,Z-AUC,[14],-0.874 (inactive)
same,Z-AUC,[14]; [18],-0.352
same,Z-AUC,[14]; measured here: PEO4 Z-AUC,-1.12
Cn1cc(-c2cc(Oc3cc(F)c(NC(=O)C4(C(=O)Nc5ccccc5)CC4)cc3F)ccn2)cn1,Potency,[1],18.4 µM (active)
same,Potency,[12],29.4 µM (active)
same,Potency,[3],9.34 µM (active)
same,Potency,[4],13200 nM (active)
same,Potency,[5],inactive
same,Potency,[13],inactive
same,Z-AUC,[14],0.797 (inactive)
same,Z-AUC,[14]; [18],-0.238
same,Z-AUC,[14]; measured here: PEO4 Z-AUC,0.178
O=C1Cc2c([nH]c3ccc([N+](=O)[O-])cc23)-c2ccccc2N1,Potency,[1],1.78 µM (active)
same,Potency,[11],2.52 µM (active)
same,Potency,[3],0.796 µM (active)
same,Potency,[5],inactive
COCc1c(-c2ccc(NC(=O)Nc3cc(C(F)(F)F)ccc3F)c(F)c2)c2c(N)ncnn2c1CN1CCOCC1,Potency,[1],16.4 µM (active)
same,Potency,[12],3.3 µM (active)
same,Potency,[5],inactive
same,Potency,[14],3.47 µM (active)
same,Z-AUC,[14]; [18],-1.33
same,Z-AUC,[14]; measured here: PEO4 Z-AUC,-1.61
same,"activity change, negative = inhibition",[15]; HiBiT,-92% (inactive)
Cc1c(-c2ccnc(Nc3cc(Br)cc(C(F)(F)F)c3)n2)sc(=O)n1C,Potency,[1],inactive
same,Potency,[11],inactive
same,Potency,[3],5.8 µM (active)
same,Potency,[4],4110 nM (active)
same,Potency,[5],inactive
C[n+]1cc(NC(=O)c2cccc(C(=O)Nc3cc4ccccc4[n+](C)c3)n2)cc2ccccc21,Potency,[1],16.4 µM (active)
same,Potency,[11],inactive
same,Potency,[4],inactive
same,Potency,[5],inactive
COc1ccc(-c2oc3ncnc(N)c3c2-c2ccc(NC(=O)Nc3cc(C(F)(F)F)ccc3F)cc2)cc1,Potency,[16],1.04 µM (active)
same,outcome,[17],inactive
same,Potency,[1],4.61 µM (active)
same,Potency,[11],5.8 µM (active)
same,Potency,[3],6.51 µM (active) and inactive
same,Potency,[4],10.3 µM (active) and inactive
same,Potency,[5],inactive
same,Z-AUC,[14],0.736 (inactive)
same,Z-AUC,[14]; [18],0.865
same,Z-AUC,[14]; measured here: PEO4 Z-AUC,0.712
